Source: PubChem BioAssay AID1942 (Johns Hopkins Ion Channel Center, 2009)
About 580 (24%) of roughly 2,400 compounds were called active.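 Rule for the calls: active = activity change at or above the mean plus 3 SD of buffer wells without dofetilide, per plate; inactive = the rest.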 A selection follows.

Each molecule was assayed against Potassium voltage-gated channel subfamily KQT member 2 (Rattus norvegicus) (UniProt O88943) (assay: KCNQ2 potentiation in CHO cells – cell-based, FluxOR thallium flux, counter-screen for hERG block protector project, confirmation (AID 1942;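 note: normalized value minus buffer-control mean plus three SD of buffer wells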)). Conditions: FluxOR thallium flux fluorescence, at 10 µM, active compounds read high.
Sequence of Potassium voltage-gated channel subfamily KQT member 2 (Rattus norvegicus) (O88943 whole entry, looked up): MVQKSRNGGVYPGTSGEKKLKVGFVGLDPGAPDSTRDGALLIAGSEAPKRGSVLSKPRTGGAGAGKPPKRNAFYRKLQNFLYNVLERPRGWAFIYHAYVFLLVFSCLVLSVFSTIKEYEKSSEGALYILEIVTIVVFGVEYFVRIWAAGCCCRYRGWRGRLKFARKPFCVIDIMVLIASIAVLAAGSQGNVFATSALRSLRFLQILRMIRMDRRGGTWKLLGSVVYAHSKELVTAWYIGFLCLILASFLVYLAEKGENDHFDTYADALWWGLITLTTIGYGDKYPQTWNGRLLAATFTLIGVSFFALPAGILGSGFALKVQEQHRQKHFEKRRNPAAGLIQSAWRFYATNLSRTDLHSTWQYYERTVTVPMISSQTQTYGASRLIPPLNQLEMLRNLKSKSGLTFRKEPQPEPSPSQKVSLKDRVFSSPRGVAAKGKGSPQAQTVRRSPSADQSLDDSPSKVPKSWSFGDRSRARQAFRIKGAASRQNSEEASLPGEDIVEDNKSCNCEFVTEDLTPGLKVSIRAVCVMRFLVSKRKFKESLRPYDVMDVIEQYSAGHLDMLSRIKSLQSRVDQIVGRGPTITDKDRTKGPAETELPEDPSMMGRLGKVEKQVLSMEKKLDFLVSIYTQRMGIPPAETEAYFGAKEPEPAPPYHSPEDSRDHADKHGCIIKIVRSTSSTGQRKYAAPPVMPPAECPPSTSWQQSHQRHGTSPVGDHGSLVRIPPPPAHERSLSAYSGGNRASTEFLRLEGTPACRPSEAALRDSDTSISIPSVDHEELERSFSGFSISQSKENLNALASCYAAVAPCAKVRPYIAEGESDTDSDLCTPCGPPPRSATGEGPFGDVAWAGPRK
With `CC(C)(C)NC(=O)C(=O)NNC(=O)c1ccccc1` the activity change, less the hit threshold was -9.7% (inactive). In the case of `CCc1cc(=O)[nH]c(SCc2ccc(C)cc2)n1`, the activity change, less the hit threshold is reported as -15.8% (inactive). With `CSC(=S)N/N=C/c1ccccc1` the activity change, less the hit threshold was 48% (active). For `CCOC(=O)c1cnc(-n2nc(C)cc2C)nc1NNc1nc(-c2ccccc2)cc(-c2ccccc2)n1`, the activity change, less the hit threshold was -15% (inactive). With `O=C(NC(=S)Nc1nc(-c2ccccc2)cs1)c1cncc(Br)c1` the activity change, less the hit threshold was -12.3% (inactive). In the case of `COCCNC(=O)C(c1ccncc1)N(C(=O)Cn1nnc2ccccc21)c1ccc(OC)cc1` (stereo not drawn), the activity change, less the hit threshold is reported as -20.7% (inactive). For `Cc1ccc(O)c(Sc2cc(C)ccc2O)c1`, the activity change, less the hit threshold was 2% (active). In the case of `COc1ccc(-c2oc3ccccc3c(=O)c2OC(C)=O)cc1`, the activity change, less the hit threshold is reported as 7.3% (active). With `O=C(Cc1ccc(Cl)cc1)Nc1cccc(-c2nnc(-c3ccco3)o2)c1` the activity change, less the hit threshold was -13.4% (inactive). `Oc1ccc(Br)cc1-c1n[nH]c(=S)n1Cc1ccccc1` was tested, and the activity change, less the hit threshold was -4.7% (inactive). For `O=C(CSc1nnc(-c2ccncc2)o1)c1cccc([N+](=O)[O-])c1`, the activity change, less the hit threshold was -29.3% (inactive). In the case of `COc1ccccc1N=Nc1ccc(O)c2ncccc12`, the activity change, less the hit threshold is reported as 15.6% (active). For `Fc1cccc2sc(Nc3nnc(-c4ccco4)o3)nc12`, the activity change, less the hit threshold was 25.3% (active). `O=C(Nc1nc2c(F)cc(F)cc2s1)C1COc2ccccc2O1` (stereo not drawn) was tested, and the activity change, less the hit threshold was -25.7% (inactive). In the case of `CCOC(=O)/C=C/c1ccc2c(c1)S(=O)(=O)N(c1cccc(OC)c1)[C@H]2CC(=O)OCC`, the activity change, less the hit threshold is reported as -13.3% (inactive). With `CCCOc1ccc(C(=O)NNC(=S)NC(=O)c2ccccc2)cc1` the activity change, less the hit threshold was -24.3% (inactive). In the case of `O=C(Nc1cccc(Br)c1)C1CCCC1`, the activity change, less the hit threshold is reported as -12.2% (inactive). In the case of `Cc1nc2c(C(=O)NCc3cccs3)cnn2c(C)c1Cc1ccccc1`, the activity change, less the hit threshold is reported as -25.2% (inactive). In the case of `CN(Cc1cnn(C)c1)C(=O)C1CCC(=O)N(Cc2cccc(C(F)(F)F)c2)C1` (stereo not drawn), the activity change, less the hit threshold is reported as -19.6% (inactive). With `O=C(CCc1nc(-c2ccccc2)no1)N1CCCC1` the activity change, less the hit threshold was -20.7% (inactive). `CCC1SC2=NC(C)=C(C(=O)OC)C(c3ccc(C(=O)OC)cc3)N2C1=O` (stereo not drawn) was tested, and the activity change, less the hit threshold was -10.7% (inactive). With `CC1=CC(=O)C(C(C)C)=CC1=NC(=O)c1ccc(C)cc1` the activity change, less the hit threshold was -15.5% (inactive). For `Cc1cccc2nc(-c3cccnc3)c(NCCC(C)C)n12`, the activity change, less the hit threshold was -51.2% (inactive). With `Cc1ccccc1C(=O)NNC(=O)C(=O)Nc1cccc(Cl)c1C` the activity change, less the hit threshold was 17.7% (active). In the case of `CCCCn1nnc(NC(=O)Cc2ccc(Cl)cc2)n1`, the activity change, less the hit threshold is reported as -11.7% (inactive). In the case of `Oc1c(Br)cc(Br)cc1C=Nc1ccc2[nH]ncc2c1`, the activity change, less the hit threshold is reported as 33% (active). `CCN(Cc1ccccc1)C(=S)NC(=O)c1ccccc1Br` was tested, and the activity change, less the hit threshold was 66.7% (active). For `N#Cc1cccc(NC(=O)c2nc(-c3ccccc3)n(-c3ccccc3)n2)c1`, the activity change, less the hit threshold was -22.3% (inactive). In the case of `CC(C)(C)c1ccc(C(=O)NC(=S)Nc2nc3c(s2)CCCC3)cc1`, the activity change, less the hit threshold is reported as 10% (active). In the case of `COc1cc(/C=C/C(=O)O)ccc1OS(=O)(=O)c1cc(C)ccc1C`, the activity change, less the hit threshold is reported as -16.4% (inactive). `CCOC(=O)C(C)Sc1nc2c(c(-c3cccs3)c1C#N)CCC2` (stereo not drawn) was tested, and the activity change, less the hit threshold was -15.1% (inactive). For `COc1ccc2nc(N=Nc3c(O)ccc4ccccc34)sc2c1`, the activity change, less the hit threshold was -4.3% (inactive). For `C/C(=N/NC(=O)c1sc(NS(=O)(=O)c2ccccc2)nc1C)c1sc(N)nc1C`, the activity change, less the hit threshold was -11.4% (inactive). In the case of `O=C(c1ccc(CS(=O)c2cccc(Cl)c2)o1)N1CCCCCC1` (stereo not drawn), the activity change, less the hit threshold is reported as -25.8% (inactive). For `COc1cccc(C(=O)NNC(=O)C(=O)Nc2ccc(C)cc2)c1`, the activity change, less the hit threshold was 78.3% (active). In the case of `Cc1ccc(NC(=O)c2ccc3c(c2)CCN3S(C)(=O)=O)c(C)c1`, the activity change, less the hit threshold is reported as -23.2% (inactive). With `O=C(NC(=S)N1CCCCCC1)c1ccc(Cl)cc1Cl` the activity change, less the hit threshold was 7.1% (active). `CC(C)OC(=O)c1c(NC(=O)c2ccco2)sc2c1CCCCC2` was tested, and the activity change, less the hit threshold was -27.5% (inactive). In the case of `COC(=O)c1ccc(-n2c(C)nc(=O)c(-c3ccccc3)c2C)cc1`, the activity change, less the hit threshold is reported as -13.8% (inactive). For `Cc1nonc1CN(C)C(=O)c1ccc(OC2CCN(Cc3ccccn3)CC2)cc1`, the activity change, less the hit threshold was -5.7% (inactive). `Cc1cc(-c2cccc(Br)c2)c(C#N)c(N)n1` was tested, and the activity change, less the hit threshold was -13.8% (inactive). For `COc1ccccc1NC(=S)N1CCCc2ccccc21`, the activity change, less the hit threshold was -23.2% (inactive). For `Cn1c(=O)c2c(ncn2CC(=O)OCc2ccccc2)n(C)c1=O`, the activity change, less the hit threshold was -14.2% (inactive). With `Cc1cc(C)c(S(=O)(=O)NCc2ccccn2)c(C)c1` the activity change, less the hit threshold was -18.8% (inactive). In the case of `COc1cc(C(=S)N2CCOCC2)ccc1OC(=O)c1ccc([N+](=O)[O-])cc1[N+](=O)[O-]`, the activity change, less the hit threshold is reported as -27.5% (inactive). For `COC(=O)c1sccc1NC(=S)N1CC(C)CC(C)C1` (stereo not drawn), the activity change, less the hit threshold was -25% (inactive). In the case of `COc1ccccc1NC(=O)C1CCCN1C(=O)NCc1ccccc1` (stereo not drawn), the activity change, less the hit threshold is reported as -24.2% (inactive). In the case of `Cc1cc(NC(=O)CSc2nnc(Nc3ccccc3)s2)no1`, the activity change, less the hit threshold is reported as -25.4% (inactive). For `CCCN(CC1CC1)C(=S)Nc1ccccc1F`, the activity change, less the hit threshold was -17.8% (inactive). With `O=C(NC(=S)N1CCN(c2ccc(C(F)(F)F)cc2[N+](=O)[O-])CC1)c1cccs1` the activity change, less the hit threshold was 15.6% (active). With `CCOc1ccc(NC(=S)NS(=O)(=O)c2cc(Br)ccc2OCC)cc1` the activity change, less the hit threshold was 35.9% (active). With `COc1cccc(OCC(=O)NNC(=O)C(=O)Nc2ccc(OC)cc2OC)c1` the activity change, less the hit threshold was 15.4% (active). `COc1cc(OC)cc(C(=O)NNC(=O)C(=O)Nc2cc(OC)c(Cl)cc2OC)c1` was tested, and the activity change, less the hit threshold was 49.6% (active). In the case of `Oc1ccc(/C=N/Nc2nccnc2Cl)c(O)c1`, the activity change, less the hit threshold is reported as 6.2% (active). `Cc1c(C(=O)N/N=C/c2ccccn2)nnn1-c1nonc1N` was tested, and the activity change, less the hit threshold was -9.3% (inactive). For `CCN(CC(=O)Nc1c(F)cccc1F)C(=O)c1ccc(Cl)c(S(=O)(=O)N2CCCCC2)c1`, the activity change, less the hit threshold was -23.2% (inactive). With `Cc1nc2ccccc2n1-c1ccccc1` the activity change, less the hit threshold was -4.2% (inactive). With `Cc1nnc(NC(=O)C2CCCN(S(=O)(=O)c3ccccc3C(F)(F)F)C2)s1` (stereo not drawn) the activity change, less the hit threshold was 4.9% (active). In the case of `CC(C)(C)c1csc(NC(=O)C2=COCCO2)n1`, the activity change, less the hit threshold is reported as -13% (inactive). For `O=c1[nH]c2ccc(S(=O)(=O)NCc3ccccc3)cc2[nH]1`, the activity change, less the hit threshold was -14% (inactive). `O=C(COc1coc(CN2CCc3ccccc3C2)cc1=O)Nc1cccc(Cl)c1` was tested, and the activity change, less the hit threshold was -26% (inactive). In the case of `CCc1ccc2c(c1)c(N=NC1=NC(=O)CS1)c(O)n2CC`, the activity change, less the hit threshold is reported as 26.5% (active). For `CCCCCN(C(=O)CCC(=O)OC(C)C(=O)c1ccccc1)c1c(N)n(CCCC)c(=O)[nH]c1=O` (stereo not drawn), the activity change, less the hit threshold was -10.3% (inactive).
